The panel holds about 79,000 compounds, 15% with a hit somewhere; the sample as a whole holds those more often. Unmarked numbers belong to inactive results. Active and inactive are the calls of the source. No stated cut-off is given here; in the data, active means growth inhibition above about 70%; inactive means the rest.

The nature of test [1]: NCI Yeast Anticancer Drug Screen. Data for the rad50 strain (AID 155).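 Further: 0% = growth of vehicle-only cultures of the same strain.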 Particulars: S. cerevisiae rad50 strain growth inhibition; at 50.0 µM; hits give high values. Put shortly: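 Genetically altered yeast (DNA repair pathway); compound treatment; growth inhibition vs vehicle ctrl.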
The nature of test [2]: NCI Yeast Anticancer Drug Screen. Data for the mec2-1 strain (AID 157). Particulars: S. cerevisiae mec2-1 strain, at 50.0 µM, hits give high values. Put shortly: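 mec2-1 yeast strain, carrying an alteration in DNA damage repair or cell cycle control, was exposed to compounds; growth inhibition was measured relative to vehicle-treated controls.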
A short description of test [3]: NCI Yeast Anticancer Drug Screen. Data for the sgs1 mgt1 strain (AID 161).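 Further: 0% = growth of cultures given vehicle only.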 Particulars: S. cerevisiae sgs1 mgt1 strain, at 50.0 µM, hits give high values. The method, boiled down: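 Growth of a repair-deficient yeast mutant was monitored after compound treatment and expressed as inhibition relative to vehicle-treated cultures.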
Test [4] can be described thus: NCI Yeast Anticancer Drug Screen. Data for the cln2 rad14 strain (AID 165).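 Further: 0% = growth equal to vehicle treated cultures.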 Particulars: S. cerevisiae cln2 rad14 strain, at 50.0 µM, hits give high values. Put shortly: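 Yeast carrying cln2 and rad14 alterations (cell cycle control and DNA damage repair) were exposed to compounds. Growth inhibition was measured against vehicle-treated controls.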
Test [5] can be described thus: NCI Yeast Anticancer Drug Screen. Data for the bub3 strain (AID 167). Particulars: S. cerevisiae bub3 mutant strain, at 50.0 µM, hits give high values. Put shortly:
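Yeast carrying a defined mutation is treated with each compound, and growth is compared with that of vehicle-exposed cells to give inhibition.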

A short description of test [6]: NCI Yeast Anticancer Drug Screen. Data for the mlh1 rad18 strain (AID 175). Particulars: S. cerevisiae mlh1 rad18 strain growth inhibition; at 50.0 µM; hits give high values. Put shortly: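 Growth inhibition of the yeast strain was measured after compound exposure and expressed relative to vehicle-treated controls. The strain carries defined defects in DNA damage repair.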

`CN(C)C(=O)Nc1ccc2c(c1)OCO2`: the growth inhibition in test [1] was 0.8%; in test [2], 8.6%; in test [3], -1.4%; in test [4], -31.9%; in test [5] it was -13.2%; in test [6], 9.45%.
In the case of `CC(=O)OC1CC[C@@]2(C)C(C1)CC(OC(C)=O)[C@@H]1C2CC(OC(C)=O)[C@]2(C)C(C(C)CC=C(c3ccc(Cl)cc3)c3ccc(Cl)cc3)CCC12` (stereo not given in full), the growth inhibition in test [1] was 0.4%; in test [2] it was 2.8%; in test [3] it was 3.05%; in test [4], 11.1%; in test [5], 20.5%; in test [6] it was 5%.
`CCCCCCCCCCCCCCCCCC(=O)OCC1CO1` (stereo not given): the growth inhibition in test [1] was 23.2%; in test [2], 10.3%; in test [3] it was 21.6%; in test [4], 13.2%; in test [5], 18.9%; in test [6], 21.1%.
Regarding `CCCN1COC(OCCN(CC)CC)C(C)(C)C1` (stereo not given), the growth inhibition in test [1] was 7.15%; in test [2], -4.35%; in test [3], -21.3%; in test [4], 6.7%; in test [5] it was 7.2%; in test [6], 12.9%.
`O=C(OCC(Cl)(Cl)Cl)N1[C@H]2C3=C(CCC3)[C@@H]([C@H]3O[C@H]32)N1C(=O)OCC(Cl)(Cl)Cl`: the growth inhibition in test [1] was -38.8%; in test [2], -8.35%; in test [3] it was -1.9%; in test [4] it was 20.7%; in test [5] it was 10%; in test [6], 2.3%.
Consider `Nc1cccc(-c2nc3ccccc3[nH]2)c1`, for which the growth inhibition is -21.9% in test [1]; -26.4% in test [2]; -17.8% in test [3]; -9.2% in test [4]; -20.2% in test [5]; -14.6% in test [6].
`CC1(C)CCC2(CO)C(=C3C=CC4C5(C)CCC(O)C(C)(CO)C5CCC4(C)C3(C)CC2O)C1` (stereo not given): the growth inhibition in test [1] was 0.45%; in test [2] it was -31.8%; in test [3] it was -0.75%; in test [4], -3.35%; in test [5] it was -9.5%; in test [6], 11.4%.
Turning to `CC[N+]1(C)CCC(O)(c2ccccc2)C(C(=O)c2ccccc2)C1` (stereo not given), the growth inhibition was 3.5% in test [1]; -6.1% in test [2]; -5.55% in test [3]; 34.1% in test [4]; 6.1% in test [5]; 11.3% in test [6].
Regarding `CC(C)NC(=O)c1ccccc1S(=O)c1ccccc1C(=O)NC(C)C`, the growth inhibition in test [1] is -16.4%; in test [2] it was 3.45%; in test [3], 8.15%; in test [4], 11.3%; in test [5], 5.05%; in test [6], 7.25%.
Turning to `Cc1cc(=O)[nH]c(/N=C(/N)N(C)C)n1`, the growth inhibition was 4.15% in test [1]; -10.8% in test [2]; 3% in test [3]; 11.4% in test [4]; 8.2% in test [5]; 5.05% in test [6].
`C[n+]1c(/C=C\c2ccc(O)cc2)cc(C(N)=O)c2ccccc21`: the growth inhibition in test [1] was 19.2%; in test [2] it was 11.8%; in test [3] it was 17.1%; in test [4] it was 2.6%; in test [5], 3.65%; in test [6], 7.7%.
Consider `CC(=O)Nc1ccc(S(=O)(=O)NC2(C)C(=O)N(C)C(=O)N(C)C2=O)cc1`, for which the growth inhibition in test [1] was 32.2%; in test [2], 15.2%; in test [3], 14.2%; in test [4] it was 17.5%; in test [5] it was 3.15%; in test [6], 27.7%.
On to `O=C1c2sccc2[C@H](NC(=O)C(F)(F)F)[C@@H]1Cl`, for which the growth inhibition in test [1] was 4.5%; in test [2], 3.45%; in test [3], 1.1%; in test [4], 25.1%; in test [5], 7.25%; in test [6] it was 18.6%.
Consider `Cc1cccc(C(=O)NN)c1O`, for which the growth inhibition in test [1] was -1.7%; in test [2], -14.7%; in test [3] it was -6.25%; in test [4] it was 5.7%; in test [5] it was 23.9%; in test [6] it was 22.2%.
As to `CCC(O)(c1ccc(OC)cc1)C(O)(CC)c1ccc(OC)cc1` (stereo not given), the growth inhibition in test [1] is 9.2%; in test [2], 2.05%; in test [3], 16.4%; in test [4] it was 7.8%; in test [5] it was 5.85%; in test [6], 4.9%.
For the compound `c1ccc(-c2nc3n(n2)CCC(c2ccccc2)S3)cc1` (stereo not given), the growth inhibition in test [1] is -7.95%; in test [2], -18.1%; in test [3], -15.5%; in test [4] it was 3.9%; in test [5], 6.1%; in test [6], -8.75%.
For the compound `Cc1ccc(NC(=O)C2CCN(C)CC2)cc1`, the growth inhibition in test [1] was -14.3%; in test [2], -15%; in test [3], -16.7%; in test [4], -23.4%; in test [5], -8.7%; in test [6] it was 7.85%.
On to `Cn1c(=O)c2c(=O)n3ccccc3nc2n(C)c1=O`, for which the growth inhibition in test [1] was 48%; in test [2], 48%; in test [3], 72.1% (active); in test [4], 68.4%; in test [5], 62.9%; in test [6] it was 69.4%.
With `COC(=O)C1CCCC2(C1)OCCO2` (stereo not given), the growth inhibition is 15.2% in test [1]; 5% in test [2]; -23.1% in test [3]; -10.2% in test [4]; -32.7% in test [5]; -2.75% in test [6].
In the case of `CCC/C=C1\CCC(CN(C)C)C1=O` (stereo not given), the growth inhibition in test [1] is -9.8%; in test [2], 7.85%; in test [3], 18.6%; in test [4] it was -1.4%; in test [5], -11.9%; in test [6], 15.1%.

(Values after PubChem BioAssay (NCI).)
